# Source: PubChem BioAssay (National Center for Advancing Translational Sciences (NCATS))
# IL-1B inflam inh = blocks inflammasome-driven IL-1 beta release | THP-1 LPS/ATP IL-1B secretion, AlphaLISA, 16 h; active compounds read low | activity change, % at 57.5 µM | 360,000 compounds, 4.7% hits | AID 743279; in the data active = activity change below about -50%; inconclusive = mostly about -30% to -49%; note: % is set by controls: 0 for no effect and ±100 for the full control effect
#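 THP-1 cells pretreated 1 hr with compounds (up to 57.5 uM final), then stimulated with LPS (250 ng/mL final) plus ATP (1.25 mM final); secreted IL-1B measured by AlphaLISA after 16 hr, decreased signal indicating inhibition.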
# DT40 TDP1 no CPT = qHTS for Inhibitors of human tyrosyl-DNA phosphodiesterase 1 (TDP1): qHTS in cells in absence of CPT; Potency, µM (top dose mostly 46.2 µM), without a hit: at the highest dose activity change, negative = growth inhibition, usual class: inhibitors; AID 686978, 2013; 420,000 compounds, 15% hits; DT40 Tdp1-/- hTDP1 cells, no CPT, ATP luminescence, 48 h; note: potency is the fitted concentration of half-maximal effect; % is set by controls: 0 for no effect and ±100 for the full control effect; nearly all actives have a fitted effect of over 55% in size
#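 No-CPT arm: Tdp1-/-;hTDP1 DT40 cells (400/well) plus compounds, incubated ≥48 hr at 37 °C. Readout CellTiter-Glo luminescence.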
# TDP1 cell CPT = growth inhibition of DT40 Tdp1-/-;hTDP1 cells with camptothecin (screen for TDP1 inhibitors); Potency, µM (doses to about 46.2 µM), inactives show at the highest dose activity change, negative = growth inhibition, hits mostly inhibitors; 420,000 compounds, 12% hits; chicken DT40 Tdp1-/-;hTDP1 cells + 20 nM CPT, ATP luminescence, 48 h; AID 686979; note: potency is the fitted concentration of half-maximal effect; % is set by controls: 0 for no effect and ±100 for the full control effect; nearly all actives have a fitted effect of over 55% in size
#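 Chicken DT40 Tdp1-/- cells stably complemented with human TDP1 were seeded at 400 cells/well in medium containing 20 nM camptothecin, exposed to pin-transferred compounds, and grown at 37 °C for at least 48 hr. Viability was read as ATP luminescence.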
# S-ASM inh = inhibitors of human secretory acid sphingomyelinase; P17405; placental ASM, HMU-PC fluorogenic substrate, 60 min; Potency, µM (series often up to 57.5 µM), inactives show at the top dose activity change, negative = inhibition, usual class: inhibitors; 340,000 compounds, 0.006% hits; AID 504937; note: potency is the fitted concentration of half-maximal effect
# Target sequence (P17405 47-631 limits assumed): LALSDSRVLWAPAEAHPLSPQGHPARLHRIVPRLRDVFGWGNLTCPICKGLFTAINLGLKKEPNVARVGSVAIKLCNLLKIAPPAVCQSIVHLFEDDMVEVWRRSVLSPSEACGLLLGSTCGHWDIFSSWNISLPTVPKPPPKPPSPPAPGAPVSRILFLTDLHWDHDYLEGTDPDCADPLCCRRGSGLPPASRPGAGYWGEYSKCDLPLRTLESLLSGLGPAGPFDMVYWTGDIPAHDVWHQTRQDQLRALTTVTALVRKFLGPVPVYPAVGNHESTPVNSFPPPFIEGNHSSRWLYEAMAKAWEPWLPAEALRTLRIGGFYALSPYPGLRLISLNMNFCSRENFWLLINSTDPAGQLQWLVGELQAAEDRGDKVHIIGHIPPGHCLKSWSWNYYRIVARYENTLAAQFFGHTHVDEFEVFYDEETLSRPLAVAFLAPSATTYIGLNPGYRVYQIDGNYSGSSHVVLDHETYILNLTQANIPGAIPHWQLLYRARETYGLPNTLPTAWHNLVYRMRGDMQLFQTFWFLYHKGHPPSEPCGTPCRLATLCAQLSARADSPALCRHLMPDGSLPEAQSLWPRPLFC
#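 Steps: dispense placental human ASM, pin compound, wait 10 min at room temperature, add HMU-PC0 substrate at 9 uM final, incubate 60 min at 37 °C, add stop solution raising pH to 10, read fluorescence.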
# HepG2 viability = HepG2 cytotoxicity, counter-screen for TGF-b inhibitors. HepG2 CAGA-GFP viability, ATP luminescence, 18 h. Potency, µM (titrated, usually from 46.1 µM), for the others: top-dose activity change, negative = cytotoxicity, actives largely listed as cytotoxic. 410,000 compounds, 0.76% hits; note: potency is the fitted concentration of half-maximal effect
#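 CellTiter-Glo luminescence gave cytotoxicity after 18 hours at 37 degrees C. The cells were HepG2 CAGA-GFP in 1% FBS DMEM, stimulated with 500 pg/mL TGF-beta after compound addition. %Activity was normalised to no-cell wells (complete cell-killing) and DMSO (no toxicity), and curves were fitted and classified.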
# TGFb SMAD3 inh = TGF-b pathway inhibition. 410,000 compounds, 1.2% hits. Potency, µM (top dose mostly 46.1 µM), for inactives: top-dose activity, negative = inhibition, most hits filed as inhibitors. HepG2 CAGA-GFP TGF-b/SMAD3 reporter, GFP fluorescence, 18 h; TGF-beta stimulated, 500 pg/mL final; note: potency is the fitted concentration of half-maximal effect; % is set by controls: 0 for no effect and ±100 for the full control effect; nearly all actives have a fitted effect of over 65% in size
#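 First, reporter cells (HEPG2 CAGA-GFP) rested 2 h at 37 degrees C. Next, compounds were pinned in and TGF-beta added to 500 pg/mL final. After 18 h, GFP was imaged per cell and summed per well.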
# Starred values were filed as active, the others as inactive; i = inactive; ? = inconclusive; nt = no result given. The list is not random: actives were taken first. Their share in the collection is about 19%. Unless noted, calls come from the whole dose curve; as a rule, active = well fitted curve in the direction sought with a large enough effect; inconclusive = small, poorly fitted or top-dose-only effect, or another doubt; inactive = no such curve, though single readings can be large; an effect the other way counts as inactive or inconclusive.
SMILES,IL-1B inflam inh,DT40 TDP1 no CPT,TDP1 cell CPT,S-ASM inh,HepG2 viability,TGFb SMAD3 inh
CN(C)c1ccc(/C=C/c2ccc3ncccc3c2)cc1,nt,?,?,nt,-13.6%,-11.7%
C=CCn1c(SC(C)C#N)nc2ccccc2c1=O (stereo not given),nt,?,-0.2%,nt,6.6%,18.8%
COc1cccc(C(C)(O)c2nc(-c3ccccc3)cs2)c1 (stereo not given),5.4,18.4µM*,16.4µM*,nt,-6.4%,-14.0%
CCCCN(CCCC)Cc1cc(=O)oc2cc(OC)ccc12,47.6,?,?,nt,-9.7%,?
CN(C(=O)c1ccc(-c2nn(C)c(=O)c3ccccc23)cc1)C1CCCCC1,?,16.4µM*,13µM*,0.0%,-1.6%,-1.0%
CCOC(=O)c1cccc(NC(=O)c2cc(S(=O)(=O)N3CCCC3)cn2C)c1,nt,?,-6.8%,nt,-17.1%,-29.9%
Cc1cc(=O)[nH]c(NN=C2CCCCC2C)n1 (stereo not given),-0.8,18.4µM*,?,-0.1%,-76.1%,5.8%
CCOc1ccccc1NC(=O)CCc1c(C)nn(-c2ccc(N3CCOCC3)nn2)c1C,nt,?,?,nt,-6.8%,4.1%
O=C(Nc1ccccc1C(F)(F)F)N1CCOc2ccc(Cl)cc21,nt,1.9%,10.4%,nt,-29.6%,0.0%
CCOC(=O)C(=Cc1c[nH]c2ccc(S(=O)(=O)N(C)C)cc12)C(=O)OCC,-100.9*,16.4µM*,?,-3.4%,-14.8%,?
O=C(Cc1c(F)cccc1Cl)N/N=C/c1cccs1,?,0.0%,?,-0.4%,-19.1%,-0.7%
CCCc1ncc(CN2CCCC(C(=O)Nc3ccc(-c4cccc(OC)c4)cc3)C2)cn1 (stereo not given),-8.8,?,23.1µM*,-5.6%,-31.3%,?
COc1ccc(C(C)(O)c2nc(-c3ccccc3)cs2)cc1 (stereo not given),37.3,13µM*,18.4µM*,nt,-25.5%,-7.8%
CN(C)CCCN(C(=O)COc1ccc(Cl)cc1)c1nc2cc3c(cc2s1)OCCO3,-93.6*,?,-28.3%,-12.8%,11.6%,-15.7%
CN(C)c1ccc(C(=O)OCc2ccccc2)cc1,-11.8,-12.4%,2.6%,-2.9%,-33.7%,-9.1%
CN(C)CCCN(C(=O)c1cccs1)c1nc2ccc(F)cc2s1,nt,?,16.4µM*,nt,-22.6%,-2.2%
CCCn1nnnc1NCc1ccc(SC)cc1,-57.7*,-3.8%,-9.1%,-0.1%,-5.1%,-5.0%
CCCN(CC(=O)Nc1ccccc1C)C(=O)c1ccc(C)c(S(=O)(=O)N2CCCCC2)c1,-17.5,-28.9%,-13.6%,-4.3%,-2.8%,-20.3%
O=C(NC(=O)c1ccccc1O)c1ccc2c(c1)CCO2,19.0,20.6µM*,-24.7%,-0.2%,-33.5%,-8.0%
Cc1ccc2nc(-c3ccc(NC(=O)C(C)Sc4nncs4)cc3)sc2c1 (stereo not given),-20.5,9.2µM*,?,63.2%,-43.3%,-2.5%
COCCNC(=O)c1cc(-c2cccnc2)nc2ccc(Br)cc12,?,?,?,-0.2%,-30.9%,1.5%
